Source: PubChem BioAssay AID488969 (Vanderbilt High Throughput Screening Facility, 2010)
Over roughly 110,000 compounds, “z-score” has its median near -0.1; the highest 2% begin near 2. The entries come from a sample that favours the highest values as a whole. Activity calls are given as the source filed them.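 Rule for the calls: active = z-score in the third read window above 3 or below -3; inactive = the rest.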

biological target: Metabotropic glutamate receptor 8 (Rattus norvegicus) (UniProt P70579); test: mGluR8 Gi/Go-coupled signaling modulation – cell-based, rat, thallium flux, HTS, primary screen (AID 488969); conditions: HEK293 rat mGluR8, GIRK (G protein-gated inwardly rectifying potassium channel) thallium flux, FluoZin2; at 10 µM; stronger effect = higher value; submaximal glutamate (EC20) added with thallium
Sequence (P70579 whole entry, looked up): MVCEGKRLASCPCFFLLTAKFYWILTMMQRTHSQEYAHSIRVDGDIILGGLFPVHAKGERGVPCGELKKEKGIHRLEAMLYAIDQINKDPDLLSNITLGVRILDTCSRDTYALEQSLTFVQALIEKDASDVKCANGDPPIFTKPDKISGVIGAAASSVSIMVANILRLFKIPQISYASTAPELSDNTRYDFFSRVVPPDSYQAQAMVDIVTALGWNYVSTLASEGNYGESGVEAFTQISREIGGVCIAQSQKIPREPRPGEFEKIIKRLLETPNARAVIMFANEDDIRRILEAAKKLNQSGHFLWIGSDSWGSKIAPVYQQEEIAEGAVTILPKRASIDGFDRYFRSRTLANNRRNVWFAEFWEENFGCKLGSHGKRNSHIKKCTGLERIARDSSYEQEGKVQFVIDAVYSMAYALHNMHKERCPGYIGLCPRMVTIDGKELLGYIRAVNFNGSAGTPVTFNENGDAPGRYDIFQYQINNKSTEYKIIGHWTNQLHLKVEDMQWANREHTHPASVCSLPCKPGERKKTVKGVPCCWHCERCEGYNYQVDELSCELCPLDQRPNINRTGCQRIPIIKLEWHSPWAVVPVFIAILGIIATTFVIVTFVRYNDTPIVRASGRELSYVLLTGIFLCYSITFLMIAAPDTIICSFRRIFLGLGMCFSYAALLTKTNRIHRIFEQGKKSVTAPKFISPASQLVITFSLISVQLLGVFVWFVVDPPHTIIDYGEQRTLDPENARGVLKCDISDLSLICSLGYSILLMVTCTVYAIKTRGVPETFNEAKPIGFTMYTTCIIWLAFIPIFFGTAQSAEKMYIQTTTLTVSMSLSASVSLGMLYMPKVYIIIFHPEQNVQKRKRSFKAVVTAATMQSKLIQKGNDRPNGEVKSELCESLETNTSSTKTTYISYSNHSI

SMILES	z-score
C=CCn1c(SCC(=O)NCc2ccco2)nc2sc(C)c(C)c2c1=O	-0.948
Cc1occc1C(=O)N=Nc1c(O)[nH]c2ccc(Br)cc12	-0.135
COc1ccc(Br)cc1CN1CCCCCCC1	0.169
COC(=O)CC(=O)CSc1nc2c(cc1C#N)CCC2	-0.106
COc1ccc(C(=O)N(C(C)C)C(C)C)c(OC)c1	0.14
Cc1ccc(C2CC2C(=O)NNC(=S)Nc2ccc(Cl)cc2)cc1 (configuration not stated)	4.55 (active)
COc1cc2c(cc1NC(=O)c1cccc(Br)c1)CCCC2	0.201
O=C(CCn1cccc1)Nc1cc(F)ccc1F	-0.224
Cc1cccc(N(C(=O)c2sc(C)nc2C)C(C(=O)NCc2ccco2)c2ccccc2)c1 (configuration not stated)	-1.18
Cc1cc(C)c2oc(-c3ccc(C)c(NC(=S)NC(=O)/C=C/c4ccco4)c3)nc2c1	-0.0423
COc1ccc(-c2nnc(NC(=O)c3cc(Cl)ccc3Cl)o2)cc1	1.02
CCN(CC)S(=O)(=O)c1ccc(N=Nc2c(C)[nH]n(C(N)=S)c2=O)cc1	0.608
Cn1c(-c2sc3ccccc3c2Cl)n[nH]c1=S	13.3 (active)
O=C(CSc1nnc(-c2ccc(OC(F)F)cc2)o1)NC(=O)NCc1ccco1	-0.253
COc1ccc(CCn2nnnc2C(c2ccc(C)cc2)N2CCN(C)CC2)cc1OC (configuration not stated)	0.0408
Cc1c(/C=N/NC(N)=O)c2ccccn2c1C(=O)c1ccc(F)cc1	-0.327
Cc1ccccc1NC(=O)c1nc[nH]c1C(=O)NCc1ccccc1	2.57
CCOC(=O)C(CC)Sc1nnc2c3cc(C)ccc3n(C)c2n1 (configuration not stated)	-0.798
CCS(=O)(=O)NC(C)C(c1cccs1)N1CCN(c2ccc(F)cc2)CC1 (configuration not stated)	0.062
N#CC1=C(SCC(=O)NCc2ccccc2)NC(=O)CC1c1ccco1 (configuration not stated)	1.77
O=C(O)C1CCCCC1C(=O)Nc1ccccc1Cl (configuration not stated)	-0.189
Cc1ccccc1C(=O)NNC(=O)CCC(=O)Nc1cccc(Cl)c1C	-0.34
Cc1nn2c(NCCCN(C)C)c3c(nc2c1-c1ccccc1)CCC3	3.36 (active)

SMILES	z-score
CCC(C(=O)NC1CCCC1)N(C(=O)Cn1nnc(-c2ccc(C)cc2)n1)C1CCCC1 (configuration not stated)	-0.114
COc1cc(C(=O)NCc2cn3ccsc3n2)cc(OC)c1OC	-0.0269
O=C(NC(=S)Nc1ccc(N2CCOCC2)cc1)c1cccc([N+](=O)[O-])c1	0.169
C=CCNC(=S)N/N=C(\C)c1cc(OC)c(OC)c(OC)c1	-0.183
N#CCC(=O)N/N=C1\CCCCC1C1CCCCC1 (configuration not stated)	0.419
CC1CC(C)CN(C(=S)Nc2ccc(SC(F)F)cc2)C1 (configuration not stated)	6.63 (active)
O=C(CSC(=S)N1CCOCC1)Nc1nc(=O)c2ccccc2s1	0.0572
Cc1cc2occ(CC(=O)NC3CCCc4ccccc43)c2cc1C (configuration not stated)	0.0042
Cc1ccc(S(=O)(=O)N2Cc3ccccc3CC2C(=O)Nc2ccc3c(c2)OCO3)cc1 (configuration not stated)	-0.0374
O=C1C=C(NCc2ccco2)CCC1	2
CCC(=O)Nc1ccc(N2CCCCC2)cc1	-0.169
O=C(CCCOc1ccc(Cl)cc1Cl)N1CCCc2ccccc21	-0.0365
O=C(c1nc2ccccc2s1)N1CCSCC1	0.0723
COc1ccc(C2c3ccc4ccccc4c3Oc3ncn(CCN4CCOCC4)c(=N)c32)cc1 (configuration not stated)	4.1 (active)
Nc1nnc(SCC(=O)c2ccco2)s1	-0.0604
O=C(O)CCC(=O)N1N=C(c2c(-c3ccccc3)c3cc(Cl)ccc3[nH]c2=O)CC1c1ccco1 (configuration not stated)	-0.219
CCOC(=O)CSc1nc(-c2ccc3c(c2)OCO3)ccc1C#N	-0.00752
CCOC(=O)N1CCC(N2C(=O)c3ccccc3C2Nc2ccc3c(C)cc(=O)oc3c2)CC1 (configuration not stated)	4.01 (active)
c1ccc(CSc2ncnc3c2cnn3Cc2ccccc2)cc1	-0.473
Oc1ccc2ccccc2c1N=Nc1ccccn1	2.19
NC(=O)c1oc2ccccc2c1NC(=O)c1nc2ccccc2s1	-0.927
O=C1NCCN1C(=O)c1ccccc1F	0.555
COC(=O)c1ccc(Cl)c(NC(=O)CN(c2ccc(OC)cc2)S(=O)(=O)c2ccccc2)c1	-0.285

SMILES	z-score
Cc1cc(C)nc(N=Nc2c(O)n(Cc3ccc(Cl)cc3)c3ccccc23)n1	0.0163
Cc1onc(-c2ccccc2)c1C(=O)NC(=S)Nc1sc2c(c1C#N)CCCC2	4.1 (active)
CCc1ccc2nc(NC(=O)CSCc3c(C)noc3C)sc2c1	-0.0333
CCc1cc2cc(C(=O)Nc3ccc(F)cc3)sc2s1	-0.0494
CCNc1nc(NCC)nc(C(=O)Nc2ccccc2)n1	-0.0479
FC(F)Oc1ccccc1NC(=S)Nc1cccc(Cl)c1Cl	3.76 (active)
COCCCNC(=O)c1ccc(N2CCCC2)c(NS(=O)(=O)c2ccc(C)cc2)c1	0.547
CCNc1nc(NC(C)CC)nc(Oc2ccc(=O)[nH]n2)n1 (configuration not stated)	-0.162
CN(C)c1cccc(N=C2C=C(N3CCOCC3)CC(C)(C)C2)c1	2.3
O=C(NC(=S)Nc1ccccn1)c1cncc(Br)c1	0.829
Cc1ccc(/C(O)=C/C(=O)C(=O)NNC(=O)C(O)(c2ccccc2)c2ccccc2)cc1	2.44
CCN=c1sc2ccccc2n1CC(O)COc1ccccc1 (configuration not stated)	0.979
CCC(=O)NC(=S)Nc1cccc(Cl)c1N1CCCCC1	0.315
O=C(COc1cccc2cccnc12)N1CCc2ccccc2C1	0.452
O=C(NC(=S)Nc1ccccc1N1CCOCC1)c1cccs1	4.28 (active)
O=C(NC(=S)NCCN1CCOCC1)c1ccc(Cl)cc1Cl	0.241
CCOC(=O)c1c(C)n(C)c2ccc(O)c(CN3CCC(C)CC3)c12	3.63 (active)
CC1(C)Cc2nc3sc4c(SCC(=O)NCc5ccccc5)ncnc4c3cc2CO1	2.31
COC(=O)C(CC(C)C)NC(=O)c1ccc([N+](=O)[O-])cc1 (configuration not stated)	2.03
CCCCC(=O)Nc1nc2ccc3nc(C)sc3c2s1	-0.125
O=C(COc1ccc(S(=O)(=O)NC2CCCCC2)cc1Cl)NCc1cccnc1	-0.567
O=C(CCCn1c(=S)[nH]c2ccccc2c1=O)N1CCCCC1	1.44
CC(C)CC(=O)Nc1ccc(C(=O)NNC(=O)C(c2ccccc2)c2ccccc2)cc1	-0.258

SMILES	z-score
C/C(=N\Nc1nc2ccccc2[nH]1)c1ccc(Cl)s1	-1.3
CC(C)(C)SCCNC(=O)c1ccc(NS(C)(=O)=O)cc1	-0.0865
O=C(NC1CCCC1)C1CCN(c2nccs2)CC1	0.382
N#C/C(=C\c1ccc(-c2cccc(C(F)(F)F)c2)o1)C(=O)Nn1cnnc1	-0.113
COc1ccc(NC(=O)C(=O)NCCC2=CCCCC2)c(OC)c1	-0.33
Cc1ccc(OCC(=O)c2ccc3c(c2)CCCC3)cc1C	-0.12
CCCCSCCCNC(=O)Nc1cccc(OC)c1	-0.211
Cc1ccc(/C=N/NC(=O)c2cc3c(ccc4ccccc43)o2)cc1[N+](=O)[O-]	-0.185
COc1ccc(OCC(O)CN(C2CCCCC2)C2CCCCC2)cc1 (configuration not stated)	0.744
CCc1cccc(NC(=O)CSC2=NS(=O)(=O)c3ccccc32)c1	3.52 (active)
Cc1cccc(C)c1OCC(=O)N/N=C/c1cccn1C	-0.372
CCNC(=S)Nc1ccc(Cl)cc1Cl	0.108
COc1ccc(CNc2nc(-c3cccnc3)nn2C(=O)c2ccco2)cc1	9.48 (active)
COC(=O)c1c(NC(=O)c2cccs2)sc2c1CCC(C)C2 (configuration not stated)	-0.363
COc1cc2c(cc1OC)CN(S(C)(=O)=O)CC2	0.0161
CCN(CC)S(=O)(=O)c1ccc(N2CCOCC2)c(NC(=O)C(=O)c2c(-c3ccccc3)cc3ccccn23)c1	-0.54
CCc1ccc(NC(=O)c2cc(C)on2)cc1	-0.546
CCOC(=O)/C(=C\Nc1ccc(OC(F)(F)F)cc1)Sc1ncc(C(F)(F)F)cc1Cl	-0.436
C=CCn1c(=NC(=O)c2ccco2)sc2cc(C(=O)OC)ccc21	0.103
O=C(CCSCc1ccc(Cl)cc1)NCCC1=CCCCC1	-0.242
CCCCNC(=O)c1ccccc1C(=O)NCCCC	0.0704
CC(C)(C)C(=O)Nc1cccc(C(=O)c2cccc(NC(=O)C(C)(C)C)c2)c1	-0.249
CC(/C=N/NC(=O)c1ccncc1)=C\c1ccccc1	0.474

SMILES	z-score
CCSc1nc2cc(C(=O)OC)ccc2c(=O)n1CC	0.836
CCOc1ccc(NC(=O)CC2C(=O)N(C)C(=S)N2CCCc2ccccc2)cc1 (configuration not stated)	0.36
CCC(=O)c1c[nH]c(C(=O)NCCCN2CCOCC2)c1	-0.121
CCOC(=O)N1CCN(C(=O)c2ccc3c(=O)n(Cc4ccc(OC)cc4)c(=S)[nH]c3c2)CC1	-0.232
CCN1CNC(=S)N(c2ccccc2OC)C1	-0.242
CC1(C)NC(=O)N(CC(O)COc2ccc(-c3ccccc3)cc2)C1=O (configuration not stated)	-0.0166
CCc1[nH]nc2c1C(c1ccncc1)C(C#N)=C(N)O2 (configuration not stated)	0.499
Cn1c(=O)oc2cc(S(=O)(=O)NC3CCN(Cc4ccccc4)CC3)ccc21	-0.316
COc1cccc(CC(NC(C)=O)C(=O)NC2CCN(c3c4c(nc5ncnn35)CCC4)CC2)c1 (configuration not stated)	0.172
CC1=CC(C)(C)n2c(O)c(N=NC(N)=S)c3c(C)ccc1c32	1.1
O=C(Oc1ccc(Cl)c2cccnc12)c1ccco1	0.951
CCOCC(=O)Nc1nc(-c2ccccc2)c(CC)s1	-0.107
O=C(Cc1ccccc1)N/N=C/c1ccc(OCC(=O)Nc2ccccc2)cc1	-0.147
Cc1cc(=O)oc2cc(OCC(=O)OCc3nnc(-c4ccccc4)o3)ccc12	-0.34
O=c1oc2ccccc2c(Nc2cccc3ccccc23)c1[N+](=O)[O-]	-0.861
Cn1c(SCc2nnc(-c3ccc(F)cc3)o2)nnc1C1COc2ccccc2O1 (configuration not stated)	-0.382
O=C(Nc1nc(-c2ccccc2)cs1)c1cccs1	-0.61
Cc1ccc2cccc(NC(=S)NC(=O)c3ccnn3C)c2n1	2.25
Clc1ccc(-c2nnc3c4ccccc4nc(N4CCOCC4)n23)cc1Cl	-0.168
O=C(CSc1nnnn1-c1cccc2c1CCCC2)N1CCCC1	0.0215
